Experimental data as given in the supplement of paper PMC8253809.

Assays:
Assay in all cases: growth inhibition (% activity, log2 RLU normalised to DMSO / staurosporine); higher = more growth inhibition
Conditions in all cases: 33 µM
DIPGX29 = tested on: DIPGX29 (H3.3 K27M diffuse intrinsic pontine glioma line)
How it was run: (§1)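 Approved drugs were tested in triplicate at a single final concentration of about 33 μM for 7 days at 37 °C, 5% CO2, on pHGG cell lines and H9-derived neural stem cells. Readout was CellTiter-Glo luminescence, log2-transformed and scaled per plate to % activity between solvent and positive control wells. The median over replicates gives the growth-inhibition value.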

DIPGX37 = tested on: DIPGX37 (H3.3 K27M diffuse intrinsic pontine glioma line)
How it was run: as §1

DIPGX7 = tested on: DIPGX7 (H3.3 K27M diffuse intrinsic pontine glioma line)
How it was run: as §1

DIPGX9 = tested on: DIPGX9 (diffuse intrinsic pontine glioma line)
How it was run: as §1

HGGX39 = tested on: HGGX39 (paediatric high-grade glioma line)
How it was run: as §1

HGGX6 = tested on: HGGX6 (H3.3 G34R paediatric high-grade glioma line)
How it was run: as §1

HNSC = tested on: HNSC
How it was run: as §1

SUDIPGIV = tested on: SUDIPGIV (diffuse intrinsic pontine glioma line)
How it was run: as §1

SUDIPGVI = tested on: SUDIPGVI (diffuse intrinsic pontine glioma line)
How it was run: as §1

SUDIPGXIII = tested on: SUDIPGXIII (diffuse intrinsic pontine glioma line)
How it was run: as §1

| SMILES | growth inhibition (DIPGX29) | growth inhibition (DIPGX37) | growth inhibition (DIPGX7) | growth inhibition (DIPGX9) | growth inhibition (HGGX39) | growth inhibition (HGGX6) | growth inhibition (HNSC) | growth inhibition (SUDIPGIV) | growth inhibition (SUDIPGVI) | growth inhibition (SUDIPGXIII) |
| --- | --- | --- | --- | --- | --- | --- | --- | --- | --- | --- |
| CC(C)(OCc1nn(Cc2ccccc2)c2ccccc12)C(=O)O | -3.94% | -1.16% | -1.8% | -2.2% | -3.82% | -4.18% | -2.36% | -3.25% | -2.56% | 0.0548% |
| COc1cc2nc(N(C)CCCNC(=O)C3CCCO3)nc(N)c2cc1OC (stereo not given) | 0.0156% | 1.16% | -0.0243% | 0.217% | -0.734% | 1.08% | -0.343% | -0.994% | 1.28% | 1.78% |
| CCCCc1oc2ccccc2c1C(=O)c1cc(I)c(OCCN(CC)CC)c(I)c1 | 11.5% | 3.87% | 16.3% | 3.8% | 8.92% | 12.4% | 34.9% | 6.94% | 3.07% | 7.05% |
| CC(C)NCC(O)c1ccc(NS(C)(=O)=O)cc1 (stereo not given) | -1.59% | 1.48% | 1.46% | 0.414% | 0.329% | -2.93% | 9.65% | 3.05% | 2.59% | -1.17% |
| Nc1nc(=O)[nH]cc1F | 1.91% | 1.71% | 2.65% | 3.09% | 1.88% | 1.43% | 1.22% | 0.252% | 2.66% | -3.23% |
| COc1cccc(N(C)C(=S)Oc2ccc3c(c2)CCCC3)n1 | 2.16% | 1.79% | 1.25% | 2.82% | 2.33% | 1.82% | 1.51% | 0.755% | 2.8% | 1.12% |
| CN(Cc1ccc(C(C)(C)C)cc1)Cc1cccc2ccccc12 | 1.43% | 0.769% | 0.907% | 2.12% | 3.22% | 1.49% | 0.815% | 3.24% | 3.2% | 1.08% |
| N=C(N)N/N=C/c1c(Cl)cccc1Cl | 1.41% | 1.84% | 1.08% | 1.59% | 4.69% | 2.81% | 1.67% | 7.04% | 3.21% | 1.52% |
| O=C1CCc2cc(OCCCCc3nnnn3C3CCCCC3)ccc2N1 | 3.36% | 2.01% | 4.29% | 2.35% | 7.05% | 2.3% | 4.38% | 3.38% | 3.43% | 1.12% |
| Cn1nnc2c(C(N)=O)ncn2c1=O | -1.97% | 0.303% | -1.33% | -1.07% | -1.58% | -0.426% | 9.79% | -4.09% | 0.031% | -1.62% |
| O=C(Nc1ccccc1)c1ccccc1O | -0.176% | 2.96% | 0.467% | -0.488% | 3.96% | 0.186% | 1.7% | 5.1% | -0.592% | 1.74% |
| CC1CCc2cc(F)cc3c(=O)c(C(=O)O)cn1c23 (stereo not given) | -0.61% | 1.22% | 0.338% | -0.551% | 1.41% | 2.29% | 0.388% | -1.52% | 0.839% | -18.7% |
| CC(C)(C)C(=O)OCOP(=O)(COCCn1cnc2c(N)ncnc21)OCOC(=O)C(C)(C)C | 7.13% | 8.8% | 8.24% | 19.5% | 11.8% | 7.96% | 47.8% | 13.4% | 2.68% | 3.59% |
| NCCS | -2.8% | -1.3% | -0.687% | -1.29% | -2.78% | -3.18% | 0.969% | -2.89% | -5.68% | 0.354% |
| N[C@@H](Cc1ccc(O)c(O)c1)C(=O)O | -0.663% | 0.423% | -0.313% | 0.542% | 2.68% | 1.4% | 0.395% | -0.394% | -1.98% | -0.139% |
| CC(C)[N+]1(C)[C@@H]2CC[C@H]1C[C@@H](OC(=O)C(CO)c1ccccc1)C2 (stereo not given in full) | -0.758% | 3.5% | 0.48% | 0.945% | 1.73% | 2.16% | -1.56% | -0.725% | 2.4% | 0.743% |
| Nc1nc(NC2CC2)c2ncn([C@H]3C=C[C@@H](CO)C3)c2n1 | 1.7% | 3.27% | 1.17% | 1.56% | 3.46% | 3.46% | 0.755% | 2.42% | 3.29% | 0.173% |
| NC(=O)Cc1cccc(C(=O)c2ccccc2)c1N | -1.79% | -2.49% | -1.26% | -0.361% | -1.73% | 0.913% | -2.2% | -3.13% | -0.113% | 0.258% |
| CC(=O)Nc1ccccc1 | -2.81% | -0.334% | -1.79% | -2.39% | -2.41% | -0.159% | -3.95% | -0.657% | -5.47% | 0.153% |
| CC(=O)OCC(=O)[C@@]1(O)CC[C@H]2[C@@H]3CCC4=CC(=O)C=C[C@]4(C)[C@H]3[C@@H](O)C[C@@]21C | 2.24% | 0.724% | 2.19% | 3.92% | 5.57% | 2.03% | 1.11% | 2.53% | -1.15% | 2.13% |
| CNCCC(Oc1ccc(C(F)(F)F)cc1)c1ccccc1 (stereo not given) | 8.11% | 2.62% | 1.4% | 0.851% | 2.21% | 0.48% | 1.75% | 1.62% | 0.57% | 2.42% |
| COc1ccccc1OCC(O)COC(N)=O (stereo not given) | -0.505% | 1.65% | 0.111% | 0.273% | 0.0917% | 1% | -1.62% | -1% | 0.561% | -0.184% |
